Experimental findings from PubChem BioAssay are described below.

Calls of active or inactive are those of the source.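 Rule for the calls, unless noted: active = compound that reduces growth-factor-driven endothelial tube area in a mixed cell culture, no cutoff stated; inactive = the rest.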

The nature of assay [1]: stimulators of insulin release from INS-1E, primary screen, cell-based, 5 mM glucose, NPC library (AID 1117329;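 active = compound raises insulin release from rat beta cells at 5 mM glucose, no numeric limit stated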). To be noted: rat INS-1E insulin secretion, at 10 µM, stronger effect = higher value.
Assay [2] is described as follows: growth inhibition of GSK3B-pretreated HCT116 cells – cell-based, CellTiter-Glo, 0.2 to 20 µM (AID 1117336;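 active = compounds lowering colon cancer cell viability after pretreatment blocking the GSK3B kinase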). To be noted: HCT116 viability after GSK3B inhibitor, at 20 µM, stronger effect = higher value. For orientation: ATP-based viability assays read luminescence as a measure of living cells.
Assay [3] in a line: inhibition of endothelial tube formation, primary screen, imaging, VEGF stimulated, CD31 staining, tube area, NPC library (AID 1117340). Particulars: VEGF-stimulated ADSC/ECFC co-culture, at 10 µM, stronger effect = higher value.
Assay [4] can be described thus: glucagon-like peptide 1 release enhancers, primary assay, NCI-H716 cell line, NPC library (AID 1117341;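 active = compound raises GLP1 secretion from the human gut endocrine cells, with no numeric limit stated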). To be noted: NCI-H716 cells, at 10 µM, stronger effect = higher value.
The nature of assay [5]: HCT116 colon cancer cell growth inhibition, primary screen, CellTiter-Glo luminescence, NPC library (AID 1117342;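 active = compounds that lower survival of HCT116 colon cancer cells in the luminescence readout, no numeric limit stated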). Particulars: at 20 µM (top of the series).
Assay [6] in a line: CellTiter-Glo luminescent readout of SW480 viability loss, NPC library primary (AID 1117343;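 active = compounds that lower viability of the colon cancer cells in the luminescence readout, with no numeric limit stated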). Particulars: CellTiter-Glo luminescence; at 20 µM (top of the series).
A short description of assay [7]: decreased DLD-1 cellular survival, CellTiter-Glo luminescent readout, NPC compound collection, primary HTS (AID 1117346;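 active = compounds that lower survival of DLD-1 colon cancer cells in the luminescence readout, no cutoff given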). To be noted: DLD-1 viability, CellTiter-Glo luminescence; at 20 µM (top of the series).
In assay [8] the target is 6-phosphogluconate dehydrogenase, decarboxylating (Homo sapiens) (UniProt P52209). As to the kind of experiment: 6PGD enzyme inhibitors, primary screen, biochemical, human, recombinant enzyme, NADPH absorbance (AID 1159550;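 active = at least 20% inhibition of 6-phosphogluconate dehydrogenase activity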). Particulars: recombinant 6PGD, NADPH absorbance 341 nm; at 10 µM; stronger effect = higher value.
Assay [9] can be described thus: differential killing of epithelial or mesenchymal cells, primary screen, imaging, PC-3E GFP, TEM4-18 mCherry, co-culture (AID 1345086;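 active = compounds killing one labelled cell type while sparing the other, by normalised counts and ratio limits, not self-fluorescent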;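 for all read-outs here: cells exposed to compound for 72 h before imaging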;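 for red/green cell ratio (normalised): normalised mesenchymal count divided by normalised epithelial count so high means epithelial killing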). Particulars: imaging cell counts, at 1 µM; for red/green cell ratio (normalised): actives lie on both sides, counts scaled to control wells, 1 = unselective.
The mark [10] stands for this setting: measured here: epithelial PC-3E GFP cell survival.
[11] abbreviates: measured here: mesenchymal TEM4-18 mCherry cell survival.

Chain of 6-phosphogluconate dehydrogenase, decarboxylating (Homo sapiens) (P52209 whole entry, looked up): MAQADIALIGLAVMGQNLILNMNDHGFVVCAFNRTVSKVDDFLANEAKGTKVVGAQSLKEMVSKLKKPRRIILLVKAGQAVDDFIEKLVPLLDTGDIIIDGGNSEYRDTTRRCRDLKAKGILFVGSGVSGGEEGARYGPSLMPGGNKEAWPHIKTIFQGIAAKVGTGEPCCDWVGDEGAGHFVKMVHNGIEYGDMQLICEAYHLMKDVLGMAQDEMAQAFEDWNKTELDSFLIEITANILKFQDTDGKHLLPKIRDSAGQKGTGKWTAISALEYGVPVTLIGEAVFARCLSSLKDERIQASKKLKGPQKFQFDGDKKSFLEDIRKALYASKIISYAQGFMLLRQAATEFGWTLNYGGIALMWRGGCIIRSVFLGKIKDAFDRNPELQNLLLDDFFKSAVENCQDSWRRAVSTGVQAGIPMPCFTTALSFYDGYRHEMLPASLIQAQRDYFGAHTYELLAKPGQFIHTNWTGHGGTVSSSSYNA

For `Nc1c2ccccc2nc2ccccc12`, the insulin secretion stimulation in assay [1] is 39.7% (active). Also, the viability decrease in assay [2] is 49.2% (active). In addition, the tube area decrease in assay [3] was 81.5% (active). Also, the GLP1 secretion stimulation in assay [4] is 11.4% (inactive). In assay [5], the inhibition of viability was 105% (active). Also, the viability decrease (inhibition) in [6] was 107% (active); in assay [7], 49% (active). The inhibition (usually the relative decrease from the control value, in per cent) in assay [8] was -6.58% (inactive). The red/green cell ratio (normalised) in [9] was 0.95 (inactive). Moreover, the normalised cell number is 0.63 in assay [9] (setting [10]) and 0.6 in [9] (setting [11]).
`CC(=O)NCCCCCC(=O)O`: in assay [1], the insulin secretion stimulation was 1.2% (inactive). In addition, the viability decrease in assay [2] is -17.4% (inactive). Besides, the tube area decrease in assay [3] is -4.2% (inactive). In assay [4], the GLP1 secretion stimulation was -0.1% (inactive). In [5], the inhibition of viability was -1.55% (inactive). Moreover, the viability decrease (inhibition) in assay [6] is 24.9% (inactive); in assay [7], -11.9% (inactive). Besides, the inhibition in [8] is -3.52% (inactive). For the same molecule, the red/green cell ratio (normalised) in assay [9] is 0.96 (inactive). Also, the results for the normalised cell number in assay [9] (setting [10]) and in assay [9] (setting [11]) were 0.98 and 0.95, respectively.
With `CC(N)CCCC(C)(C)O` (centres undefined), the insulin secretion stimulation in assay [1] is 0.6% (inactive). Moreover, the viability decrease in [2] was -36.1% (inactive). Moreover, the tube area decrease in [3] was -13.2% (inactive). The GLP1 secretion stimulation in assay [4] is -1.9% (inactive). The inhibition of viability in assay [5] was -2.33% (inactive). Besides, the viability decrease (inhibition) was 13% (inactive) in assay [6] and -0.1% (inactive) in assay [7]. The inhibition in assay [8] was -2.18% (inactive). The red/green cell ratio (normalised) in assay [9] is 0.95 (inactive). Besides, the values for the normalised cell number in [9] (setting [10]) and in [9] (setting [11]) were 0.99 and 0.93, respectively.
As for `CCN(CCCCOC(=O)c1ccc(OC)c(OC)c1)C(C)Cc1ccc(OC)cc1` (centres undefined), the insulin secretion stimulation in [1] is 49.6% (active). The viability decrease in [2] is -125% (inactive). Besides, in [3], the tube area decrease is 23.2% (inactive). Further, the GLP1 secretion stimulation in assay [4] is 0.3% (inactive). The inhibition of viability in assay [5] is 26.7% (inactive). Besides, the viability decrease (inhibition) in assay [6] is 20% (inactive); in assay [7], 8% (inactive). The inhibition in assay [8] was -12.1% (inactive). Further, in assay [9], the red/green cell ratio (normalised) was 1.1 (inactive). Also, the normalised cell number in assay [9] (setting [10]) is 0.88; in assay [9] (setting [11]), 0.97.
On to `CC(C)NNC(=O)c1ccncc1`, for which, in assay [1], the insulin secretion stimulation is -2.5% (inactive). For the same molecule, the viability decrease in assay [2] was -3.15% (inactive). In addition, the tube area decrease in assay [3] was 5.7% (inactive). Besides, the GLP1 secretion stimulation in [4] was 0.4% (inactive). Further, in assay [5], the inhibition of viability is 4.9% (inactive). The viability decrease (inhibition) in assay [6] was 34.8% (inactive); in assay [7], 7.6% (inactive). Besides, the inhibition in [8] is -0.838% (inactive). The red/green cell ratio (normalised) in assay [9] is 0.73 (inactive). Moreover, the normalised cell number in assay [9] (setting [10]) is 1.3; in assay [9] (setting [11]), 0.95.
For `NCCCC(=O)O`, the insulin secretion stimulation in assay [1] is -0.7% (inactive). Besides, in assay [2], the viability decrease is 3.2% (inactive). Further, the tube area decrease in assay [3] was 12% (inactive). Also, the GLP1 secretion stimulation in assay [4] was 1.6% (inactive). Also, the inhibition of viability in assay [5] was 1.3% (inactive). Besides, the values for the viability decrease (inhibition) in assay [6] and in assay [7] were 10.4% (inactive) and 0.95% (inactive), respectively. The inhibition in [8] is 15.9% (inactive). Also, the red/green cell ratio (normalised) in assay [9] was 0.83 (inactive). For the same molecule, the normalised cell number stood at 1.17 in [9] (setting [10]) and 0.97 in [9] (setting [11]).
Turning to `CC(=O)NO`, the insulin secretion stimulation in assay [1] is 5.1% (inactive). For the same molecule, in assay [2], the viability decrease was 30.9% (inactive). In assay [3], the tube area decrease is 11.1% (inactive). Also, in assay [4], the GLP1 secretion stimulation is 10.8% (active). In assay [5], the inhibition of viability is 10.6% (inactive). Besides, the viability decrease (inhibition) in [6] was 69.2% (active); in assay [7] it was 56% (active). Moreover, the inhibition in assay [8] was -9.51% (inactive). Moreover, the red/green cell ratio (normalised) in assay [9] is 1.09 (inactive). The results for the normalised cell number in assay [9] (setting [10]) and in [9] (setting [11]) were 1.08 and 1.18, respectively.
Turning to `CC(=O)Nc1ccccc1`, in assay [1], the insulin secretion stimulation is 1% (inactive). Besides, in assay [2], the viability decrease was -5.1% (inactive). The tube area decrease in assay [3] was -10.1% (inactive). Moreover, the GLP1 secretion stimulation in assay [4] was 2.1% (inactive). Also, the inhibition of viability in [5] was 2.3% (inactive). The viability decrease (inhibition) was 25.2% (inactive) in [6] and 3.55% (inactive) in assay [7]. For the same molecule, the inhibition in assay [8] is -5.03% (inactive). Besides, the red/green cell ratio (normalised) in [9] is 1.11 (inactive). The normalised cell number in [9] (setting [10]) came out at 1.06; in [9] (setting [11]) it was 1.18.
Consider `CC(Cc1cccc(C(F)(F)F)c1)NCCOC(=O)c1ccccc1` (centres undefined), for which the insulin secretion stimulation in assay [1] was 3% (inactive). Further, the viability decrease in assay [2] is -38.7% (inactive). The tube area decrease in assay [3] was 0.6% (inactive). Also, in [4], the GLP1 secretion stimulation was 2.6% (inactive). Besides, the inhibition of viability in assay [5] was 18.1% (inactive). Moreover, the viability decrease (inhibition) is 51.4% (active) in assay [6] and 28.7% (inactive) in assay [7]. Moreover, the inhibition in assay [8] is 16.1% (inactive). Moreover, the red/green cell ratio (normalised) in [9] is 0.76 (inactive). Moreover, the normalised cell number in [9] (setting [10]) was 1.26; in [9] (setting [11]) it was 0.95.
On to `CC(=O)OCC1=C(C(=O)O)N2C(=O)[C@@H](NC(=O)CSc3ccncc3)[C@H]2SC1`, for which, in [1], the insulin secretion stimulation is 0.9% (inactive). The viability decrease in assay [2] was 14.8% (inactive). The tube area decrease in assay [3] was -9.7% (inactive). Besides, the GLP1 secretion stimulation in assay [4] is -1.1% (inactive). In addition, the inhibition of viability in [5] was 5.07% (inactive). The viability decrease (inhibition) in assay [6] is 13.8% (inactive); in [7] it was -15.1% (inactive). Also, the inhibition in [8] is 3.03% (inactive). Also, the red/green cell ratio (normalised) in [9] was 1.23 (inactive). The normalised cell number in assay [9] (setting [10]) worked out at 1; in assay [9] (setting [11]), 1.24.
Consider `Nc1ccc(S(=O)(=O)Nc2nccs2)cc1`, for which the insulin secretion stimulation in [1] was -1.1% (inactive). Moreover, the viability decrease in [2] was -5.95% (inactive). For the same molecule, the tube area decrease in [3] was 18.7% (inactive). Further, in [4], the GLP1 secretion stimulation was -3.5% (inactive). In addition, in assay [5], the inhibition of viability is -3.5% (inactive). In addition, the viability decrease (inhibition) is 52.4% (active) in assay [6] and 12% (inactive) in assay [7]. Also, the inhibition in assay [8] was 2.97% (inactive). In addition, the red/green cell ratio (normalised) in assay [9] is 1.36 (inactive). Further, the normalised cell number in assay [9] (setting [10]) is 0.91; in [9] (setting [11]), 1.24.
On to `C[N+]12CCC(CC1)C(OC(=O)C(O)(c1ccccc1)c1ccccc1)C2` (centres undefined), for which the insulin secretion stimulation in assay [1] was -0.3% (inactive). Moreover, in assay [2], the viability decrease was -30.2% (inactive). Moreover, the tube area decrease in assay [3] is 0.5% (inactive). Besides, in [4], the GLP1 secretion stimulation is -3.1% (inactive). Besides, the inhibition of viability in assay [5] is 10.6% (inactive). In addition, the viability decrease (inhibition) in [6] was 22.9% (inactive); in [7] it was -13.7% (inactive). In assay [8], the inhibition was 11.7% (inactive). For the same molecule, the red/green cell ratio (normalised) in assay [9] is 1.14 (inactive). For the same molecule, the normalised cell number in [9] (setting [10]) was 1.17; in assay [9] (setting [11]), 1.33.
On to `O=C(OCc1ccccc1)c1ccccc1`, for which the insulin secretion stimulation in assay [1] is 0.7% (inactive). In [2], the viability decrease was -5.3% (inactive). For the same molecule, the tube area decrease in assay [3] is 5.6% (inactive). The GLP1 secretion stimulation in assay [4] is -2.6% (inactive). Moreover, the inhibition of viability in assay [5] was 10.4% (inactive). Moreover, the viability decrease (inhibition) in assay [6] is -12.6% (inactive); in [7] it was -9.1% (inactive). The inhibition in assay [8] is -0.0939% (inactive). Further, the red/green cell ratio (normalised) in [9] is 0.83 (inactive). Further, the figures for the normalised cell number in assay [9] (setting [10]) and in assay [9] (setting [11]) were 1.34 and 1.11, respectively.
`CN(C)/N=N/c1nc[nH]c1C(N)=O`: in assay [1], the insulin secretion stimulation was 1.8% (inactive). The viability decrease in assay [2] is -107% (inactive). For the same molecule, the tube area decrease in assay [3] was 85.4% (active). Moreover, the GLP1 secretion stimulation in assay [4] was -1.3% (inactive). Also, the inhibition of viability in assay [5] was -2.45% (inactive). Also, the viability decrease (inhibition) in assay [6] was 34.5% (inactive); in [7], -4.2% (inactive). Besides, the inhibition in [8] was -2.23% (inactive). Further, the red/green cell ratio (normalised) in [9] is 0.71 (inactive). Besides, the normalised cell number in assay [9] (setting [10]) came out at 1.47; in assay [9] (setting [11]), 1.04.
